# Experimental data taken from PubChem BioAssay (NCI).
# About 79,000 compounds went through this panel and 15% of them were active in at least one assay; those are over-represented in the sample as a whole. The source made the active and inactive calls. Rule as the data show it: active = growth inhibition above about 70%; inactive = the rest.
# Columns and labels:
# [1] = NCI Yeast Anticancer Drug Screen. Data for the rad50 strain (AID 155);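 also: 0% = growth of vehicle-only cultures of the same strain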; details: S. cerevisiae rad50 strain growth inhibition, hits give high values
# In short: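 Inhibition values express reduced yeast growth in compound-treated cultures relative to vehicle-treated controls.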
# [2] = NCI Yeast Anticancer Drug Screen. Data for the mec2-1 strain (AID 157); details: S. cerevisiae mec2-1 strain, hits give high values
# In short: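 Using mec2-1 yeast: add compound, measure growth, express inhibition versus vehicle-treated cultures.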
# [3] = NCI Yeast Anticancer Drug Screen. Data for the sgs1 mgt1 strain (AID 161);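 also: 0% = growth of cultures given vehicle only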; details: S. cerevisiae sgs1 mgt1 strain, hits give high values
# In short: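 Yeast cells carrying a defined DNA-repair defect were exposed to test compounds. Growth inhibition was measured relative to vehicle-treated controls.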
# [4] = NCI Yeast Anticancer Drug Screen. Data for the cln2 rad14 strain (AID 165);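 also: 0% = growth equal to vehicle treated cultures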; details: S. cerevisiae cln2 rad14 strain, hits give high values
# In short: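 Yeast strain cln2 rad14, bearing defects in cell cycle control and DNA repair, serves as the test system; values reflect growth inhibition compared with vehicle.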
# [5] = NCI Yeast Anticancer Drug Screen. Data for the bub3 strain (AID 167); details: S. cerevisiae bub3 mutant strain, hits give high values
# In short: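 Steps: expose the mutant yeast strain to compound; grow alongside vehicle-treated cultures; measure growth; express inhibition against the vehicle cultures.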
# [6] = NCI Yeast Anticancer Drug Screen. Data for the mlh1 rad18 strain (AID 175); details: S. cerevisiae mlh1 rad18 strain growth inhibition, hits give high values
# In short: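 Steps: expose repair-defective yeast to compound; measure growth; express inhibition against vehicle-treated controls.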
# [7] = at 5.0 µM (retest, dose inferred, filed as 0.5)
# [8] = at 50.0 µM (retest, dose inferred, filed as 5.0)
SMILES,"growth inhibition [1, 7]","growth inhibition [1, 8]",growth inhibition ([1]; at 50.0 µM),"growth inhibition [2, 7]","growth inhibition [2, 8]",growth inhibition ([2]; at 50.0 µM),"growth inhibition [3, 7]","growth inhibition [3, 8]",growth inhibition ([3]; at 50.0 µM),"growth inhibition [4, 7]","growth inhibition [4, 8]",growth inhibition ([4]; at 50.0 µM),"growth inhibition [5, 7]","growth inhibition [5, 8]",growth inhibition ([5]; at 50.0 µM),"growth inhibition [6, 7]","growth inhibition [6, 8]",growth inhibition ([6]; at 50.0 µM)
O=S(NCc1ccccc1)c1ccccc1 (stereo not drawn),-2% (inactive),13% (inactive),25.6% (inactive),0% (inactive),8% (inactive),28.7% (inactive),-2% (inactive),-1% (inactive),43.3% (inactive),-3% (inactive),4% (inactive),39.4% (inactive),0% (inactive),10% (inactive),36.3% (inactive),-1% (inactive),15% (inactive),75.7% (active)
Oc1ccc(-c2ccccc2)cc1O,23% (inactive),99% (active),76.1% (active),13% (inactive),100% (active),82% (active),12% (inactive),99% (active),89% (active),-3% (inactive),99% (active),1.55% (inactive),-6% (inactive),99% (active),46.5% (inactive),27% (inactive),99% (active),81.4% (active)
CN(C)CCCCN1c2ccccc2Sc2ccc(C(=O)c3ccccc3)cc21,0% (inactive),65% (inactive),99.8% (active),-2% (inactive),81% (active),99.8% (active),3% (inactive),79% (active),99.8% (active),2% (inactive),70% (active),99.3% (active),4% (inactive),77% (active),99.7% (active),0% (inactive),82% (active),99.6% (active)
O=[N+]([O-])c1cccc2c(O)cccc12,3% (inactive),58% (inactive),59% (inactive),0% (inactive),35% (inactive),33.4% (inactive),-2% (inactive),31% (inactive),39.1% (inactive),-3% (inactive),30% (inactive),33.8% (inactive),-1% (inactive),65% (inactive),47.2% (inactive),0% (inactive),43% (inactive),73.5% (active)
CC(C)(Br)C(=O)c1ccc([N+](=O)[O-])o1,49% (inactive),99% (active),90.6% (active),62% (inactive),100% (active),93.5% (active),85% (active),100% (active),89.4% (active),51% (inactive),99% (active),84.2% (active),42% (inactive),99% (active),91.8% (active),91% (active),99% (active),91% (active)
O=S(=O)(Nc1ccccc1)c1ccccc1C#Cc1ccccc1,-3% (inactive),91% (active),89.8% (active),-2% (inactive),92% (active),79.2% (active),10% (inactive),93% (active),86.9% (active),-70% (inactive),92% (active),74.3% (active),2% (inactive),64% (inactive),89.8% (active),3% (inactive),95% (active),91.5% (active)
